Vaccinia pol inh – vaccinia E9 polymerase processive synthesis inhibition | 0.94% of 46,000 active | in vitro processive DNA synthesis, absorbance read-out; stronger effect = lower value | normalized absorbance, % (no concentration beside the values); in the data active = normalized absorbance mostly below about 85%, no sharp cut-off; inactive = mostly above about 86%
* hit, by the source's call. This is one part of a sample in which hits are shown more often than they occur.

SMILES	Vaccinia pol inh
CCOc1ccc(Nc2c(S(=O)(=O)c3ccccc3)cnc3ccc(OCC)cc23)cc1	103
Cc1ccc2oc(-c3ccccc3)cc(=NCCN3CCOCC3)c2c1	72*
Cc1nc2ccccc2n1CC(O)COc1ccccc1 (configuration not stated)	100
COc1ccc(Nc2cc(C(F)(F)F)ccc2Cl)c(C(=O)O)c1	60*
O=C(O)CCCC(=O)Nc1ccc(-c2nc3ccccc3[nH]2)cc1	60*
Clc1ccc2oc(-c3ccccc3)cc(=NCC3CCCO3)c2c1 (configuration not stated)	59*
CCOC(=O)N(C)CCc1cc2c(cc1C)OCO2	100
Cc1nc2c(-c3ccc(F)cc3)c(C)nn2c(C)c1CCC(=O)N(C)c1ccccc1	103
Nc1sc(=S)n(-c2ccccc2)c1-c1nc2ccccc2s1	100
COc1ccc2c(c1OC)CN1CCc3cc4c(cc3C1C2)OCO4 (configuration not stated)	100
Cc1cc(Cl)nc(Cl)c1C(=O)NC(=O)NCc1ccccc1	100
O=C(NCc1ccccc1)C1Cc2ccccc2CN1S(=O)(=O)c1ccc(F)cc1 (configuration not stated)	94
COc1ccc(Br)cc1/C=C1\C(=O)NC(=O)N(CCC2=CCCCC2)C1=O	100
Cc1cccc(N(C)C(=O)c2ccc3c(=O)n4c(nc3c2)CCCCC4)c1	103
CN(C)c1ccc(C2=CC=CC(=C3C=CC(=[N+](C)C)C=C3)O2)cc1	39*
Cn1nc(C(F)(F)F)cc1Cl	100
O=c1[nH]c2ccc(Oc3ccc4[nH]c(=O)c(=O)[nH]c4c3)cc2[nH]c1=O	112
OC(COCc1ccccc1F)CN1CCCC1 (configuration not stated)	103
Cc1cc(Br)ccc1OCC(=O)O	100
COC(CN(C)C(=O)c1cc2c(C)nc3ccccc3c2o1)OC	96
CCSC1=C(C#N)C(=O)NC(c2ccc(OC)cc2)S1 (configuration not stated)	101
COc1ccc2c(C)nc(/N=C(\N)NC(C)=O)nc2c1	54*
O=C(/C=C/C(=O)c1ccc2ccccc2c1)c1ccccc1	98
O=C(c1ccc2c(c1)N(Cc1ccc(F)cc1)C(=O)/C(=C/c1ccccc1)S2)N1CCCC1	102
Cc1ccc(-c2noc(CN(C3CCCCC3)S(=O)(=O)c3ccccc3)n2)cc1	64*
SMILES	Vaccinia pol inh
Cc1ccc2[nH]c(=O)c(CN(C3CCCCC3)S(=O)(=O)c3ccccc3)cc2c1	101
CC1(C)CC(=O)C=C(NC(=O)Nc2ccccc2)C1	102
Nc1ccc2nc(CCC(=O)O)[nH]c2c1	101
N#CC1(C#N)C2CCCCC23OC(=N)C1(C#N)C(Cc1ccccc1)O3 (configuration not stated)	100
OCCN=c1scc(-c2ccc(Br)cc2)n1-c1ccccc1	100
CN1CCN(c2nc(-c3ccccc3)c3ccccc3n2)CC1	101
CCC(Sc1nc(=O)cc(N)n1CCc1ccccc1)C(=O)Nc1nc(-c2ccccc2)cs1 (configuration not stated)	105
CNc1ccc(-c2c(C#N)c(C#N)c(N)n2-c2ccc(C)cc2)cc1	104
O/N=C/C1=C(Cl)c2ccccc2CC1	78*
Cc1cccc(CS(=O)(=O)c2ncn[nH]2)c1	92
O=C1CCC(=O)N1Nc1nc2ccccc2c2nc(-c3ccccc3)nn12	98
CN1CCN(c2cc(-c3ccccc3)nc3ccccc23)CC1	79*
CN1C/C(=C\c2cc(Br)cs2)C(=O)/C(=C/c2cc(Br)cs2)C1	107
CCOC(=O)c1cc(Oc2nc(C)nc3sc4c(c23)CCCC4)cc(C(=O)OCC)c1	100
Nc1ccccc1-c1nnc(-c2ccc(-c3ccccc3)cc2)o1	66*
COc1cccc(/C(O)=C2\C(=O)C(=O)N(c3ccccn3)C2c2ccccc2)c1 (configuration not stated)	94
O=C(NCC1CCCO1)Nc1ccc(Cl)cc1 (configuration not stated)	80
Cc1ccc(C2CC(c3c(F)cccc3Cl)n3ncnc3N2)cc1C (configuration not stated)	92
CCOC(=O)/C(=N\O)C1=NC2(CCCC2)Cc2cc(OC)c(OC)cc21	100
CN(C)CC1CCCCC1OC(=O)c1ccccc1Cl (configuration not stated)	101
O=C(COc1ccc(Cl)cc1)NCc1nnc(SC/C=C/c2ccccc2)o1	102
CC(C)(C)OC(=O)CN1C(=O)c2ccccc2S1(=O)=O	102
CCOc1ccc(-n2nnnc2SCC(=O)c2c(C)cc(C)cc2C)cc1	101
CC(=O)Nc1cccc(NC(=O)c2cccnc2)c1	104
O=C(/C=N/O)Nc1ccccc1C(=O)O	94
SMILES	Vaccinia pol inh
COC(CNC(=O)c1ccc(Cn2nnc3ccccc3c2=O)cc1)OC	101
O=C1CSC(=S)N1/N=C/c1cccnc1	102
CCCc1nc2ccccc2n1CC(=O)N(COCC)c1c(C)cccc1CC	100
Cc1cc(N(C)Cc2ccccc2)nc2cc(O)ccc12	77*
CC(NC(=O)C1CCCN(c2nnc(-n3cccc3)s2)C1)c1ccc2c(c1)OCCO2 (configuration not stated)	98
O=C(Nc1ccc(-n2nncc2-c2ccccc2)cc1)c1ccc(F)cc1	99
Cn1c(SCc2ccc3c(c2)OCO3)nc2ccccc2c1=O	101
C1=C(CCNc2nc3ccccc3n3nnnc23)CCCC1	99
O=C(CC(SCc1ccc(Cl)cc1)C(=O)O)c1ccc(Cl)cc1 (configuration not stated)	97
C=CCOc1cc(OCC=C)cc(C(=O)O)c1	108
Cn1c(=NC(=O)c2ccc(N3C(=O)CCC3=O)cc2)sc2ccccc21	89
O=C(O)c1ccccc1NCc1ccccc1Cl	64
O=C(NCC1CCCO1)c1cc2sc3ccccc3c2s1 (configuration not stated)	66*
O=C(O)C1Nc2ccccc2C2C=CCC12 (configuration not stated)	9.8*
CCN(CC)CCNc1nc(C)cc(C)n1	102
N#CC(C#N)=C(N)SCc1ccccc1	115
CC(C)N1CCN(C(=O)c2ccco2)CC1	105

High-throughput results deposited in PubChem BioAssay by ICCB-Longwood Screening Facility, Harvard Medical School.
